Results from PubChem BioAssay (NCI).
The panel holds about 83,000 compounds, 20% with a hit somewhere; the sample as a whole holds those more often.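 How to read the values: 0–100, growth inhibition (40 = 60% inhibited); 0, no net growth; -100 to 0, cell death (-40 = 40% of starting cells died; -100 = all dead).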 Values without a mark were called inactive. Activity calls are given as the source filed them.

tested on: HCC-2998 colon; test: NCI-60 one-dose screen, 48 h (100 = growth as untreated, 0 = no growth, -100 = all killed); settings: 10 µM unless noted
Protocol: Growth inhibition of the HCC-2998 human tumor cell line is measured as a screen for anti-cancer activity. Cells are grown in 96 well plates and exposed to the test compound for 48 hours. Compounds are tested at a single concentration, which is 10^-5 M for most compounds. The reported endpoint is percent growth (GI% or GIPRCNT), where numbers from 0 - 100% represent growth inhibition, and numbers from -100% - 0 represent cell death. For example, a value of 40 represents 60% growth inhibition. A value of 0 means no net growth occurred over the course of the experiment. A value of -40 indicates 40% of cells at the beginning of the experiment died by the end of the experiment. A value of -100 means all cells are dead at the end of the experiment.
NCI-60 Human Tumor Cell Lines Screen was performed using the standard one-dose NCI protocol, which is described in more detail at https://dtp.cancer.gov/discovery_development/nci-60/default.htm.
Compounds with GIPRCNT values below 10 were considered active. Activity score was based on GIPRCNT using the following formula: […]
Score is 0 for GIPRCNT values of 100 or above, 50 for GIPRCNT values of 0, and 100 for GIPRCNT values of -100.

Structure (SMILES)	growth
Nc1nc(Nc2ccccc2SSc2ccccc2Nc2nc(N)nc(-c3ccccc3)n2)nc(-c2ccccc2)n1	110%
COc1c(N2CC3CCCNC3C2)c(F)cc2c(=O)c(C(=O)N/N=C/c3ccccc3)cn(C3CC3)c12 (stereo not given)	113%
Cn1cc(CNc2nc3ccc(OC/C(=C/F)CN)cc3o2)ccc1=O	99%
O=C(O)c1cn(C2CC2)c2cc(N3CCN(C(=O)CN4C(=O)CSC4=O)CC3)c(F)cc2c1=O	115%
CCOc1ccc(NC2=C(Cl)C(=O)c3nc(C)ccc3C2=O)cc1	-55.7% (active)
COc1ccccc1-n1cc(C#N)c(N)c1C(=O)c1ccc(C)cc1	80.9%
COc1cc(-c2nn(C(C)(C)C)cc2-c2ccnc(NCCCNS(=O)(=O)c3ccccc3)n2)ccc1Cl	95.6%
COc1ccc(COc2ccc(/C=C3\C(=O)Nc4ccccc43)cc2OC)cc1	102%
O=C(NNc1nc2cc(F)ccc2n2c(CN3CCCC3)ccc12)c1cnccn1	35.7%
C#CCC#CCN1CCC[C@H]1C(=O)NCC(=O)OC	106%
COc1ccc(-n2c(SCc3n[nH]c(=S)o3)nc3ccc(Cl)cc3c2=O)cc1	101%
CC1(C)[C@@H](O)CC[C@]2(C)[C@H]3CC[C@@H]4[C@H]5[C@H](C(=O)/C=C\c6ccc([N+](=O)[O-])cc6)CC[C@]5(O)CC[C@@]4(C)[C@]3(C)CC[C@@H]12	77.2%
NS(=O)(=O)c1ccc(Nc2nc(N/N=C/c3c[nH]c4ccccc34)nc(Nc3ccccc3)n2)cc1	52.6%
COc1cc2oc(-c3cccc(NC(=O)c4cc(N)ccc4Cl)c3)cc(=O)c2c(OC)c1OC	101%
CS(=O)(=O)Nc1cc(-c2ccc3ncc(C#N)c(N[C@H](CO)c4ccccc4)c3c2)cnc1Cl	42.1%
COCCNc1ccc2ncc(C#Cc3cncc(C(=O)Nc4ccc(CN5CCN(C)CC5)c(C(F)(F)F)c4)c3)n2n1	-23.6% (active)
CC[C@@H](CO)Nc1ccc2ncc(C#Cc3cncc(C(=O)Nc4ccc(CN5CCN(C)CC5)c(C(F)(F)F)c4)c3)n2n1	-43.2% (active)
N=c1c2cc(-c3ccccc3)oc2ncn1/N=C/c1ccc(Br)cc1	100%
Cc1ccc2c(c1)C(=O)/C(=C/c1cccc(F)c1)S2	113%
CS(=O)(=O)Nc1cc(-c2ccc3ncc(C#N)c(NCc4cccc(F)c4)c3c2)cnc1Cl	-25.1% (active)

Structure (SMILES)	growth
CC(=O)C1=C(C)NC(NNC(N)=S)=NC1c1ccccc1 (stereo not given)	103%
Cn1ccnc1C(=O)/C=C/c1ccc(CNC(=O)c2ccc(Cl)cc2)cc1	13.1%
Cc1cccc2c3c(sc12)C(c1ccc(F)cc1)C(C#N)=C(/N=C/c1ccc(Cl)cc1)O3 (stereo not given)	5.44% (active)
Cc1nn(-c2ccccc2)c2ncnc(N/N=C/c3cccc(O)c3)c12	72.6%
Cc1cc(-c2ccc(Cl)cc2)n(Cc2nnc(SCC(=O)Nc3ccc(S(N)(=O)=O)cc3)n2C2CCCCC2)n1	110%
Cc1cccc(/C=C/C(=O)Nc2ncc(Cc3cccc(C)c3)s2)c1	34.8%
N#Cc1cccc(/C(N)=N/C(N)=N/c2nc3ccccc3s2)c1	55.7%
CC(=O)N1N=C(c2cccc(-n3cccc3)c2)CC1c1cccc(F)c1 (stereo not given)	106%
CCCCCc1ccc(S(=O)(=O)Nc2cccc(-c3csc(NC(=O)CN4CCN(C)CC4)n3)c2)cc1	14.8%
COc1cc2nc(Cl)nc(Nc3cccc(C4=Nc5c(N)nc(N)nc5NC(c5ccc6c(c5)OCO6)C4)c3)c2cc1OC (stereo not given)	74.6%
N#Cc1cccc(CN2CCC3=C(C2)C(=O)N(Cc2ccc(Cl)cc2)C2=NCCCN23)c1	24.5%
COc1ccc(C(=O)c2c(N)c(C#N)cn2-c2ccccc2OC)cc1	48%
Cc1nc(-c2ccccc2O)ccc1C(=O)N=Nc1c(O)[nH]c2ccc(Br)cc12	123%
Cc1ccc(-n2cc(/C=N/NC(=O)c3ccncc3)c(-c3ccc(S(C)(=O)=O)cc3)n2)cc1	98.1%
Cc1ccc(-c2nnc(SCc3ccc(O)c4ncccc34)o2)cc1	34.4%
NC(N)=Nc1ccc(Oc2ccc(Nc3ccc(Cl)c(C(F)(F)F)c3)cc2)cc1	1.24% (active)
O=C(c1ccc(O)c(C(=O)N2Cc3ccc(OCCC[P+](c4ccccc4)(c4ccccc4)c4ccccc4)cc3C2)c1)N1Cc2cccc(F)c2C1	68.4%
Nc1ncc(-c2ccc3ncnc(N4CCc5cc(F)c(Cl)cc54)c3c2)cn1	31.6%
Cc1nn(-c2ccccc2)c2ncnc(N/N=C/c3ccccc3O)c12	52%
NC(N)=Nc1ccc(Oc2cccc(NC(N)=Nc3ccc(Br)c(C(F)(F)F)c3)c2)cc1	50.8%
